By AC50 is commonly meant the concentration at which the activity in the assay is half-maximal.

A short description of assay [1]: ATG_CRE_CIS: Attagene CIS-FACTORIAL HepG2 Assay for human cAMP Responsive Element (CRE) binding protein 3 (AID 2282926). Particulars: HepG2 CRE cis-reporter, Attagene multiplexed mRNA; actives raise or lower the signal. The method in brief: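 Liver-derived HepG2, transfected with a CRE-containing reporter panel, exposed 24 h; transcript levels sized and quantified by capillary electrophoresis of labelled amplicons; signal changes either way referenced to vehicle.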

Assay [2] in a line: ATG_CMV_CIS: Attagene CIS-FACTORIAL HepG2 Assay for human CMV (Internal Marker) (AID 2282928).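 Also: endpoint acts as a background internal control marker rather than a target.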 Particulars: HepG2 CMV promoter reporter, transcription factor profiling; actives raise or lower the signal. The method in brief: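 Reporter transcripts from transfected HepG2 cells are isolated after 24 h of chemical dosing, reverse-transcribed and amplified. Fragments labeled with 6-FAM are cut with HpaI and quantified by capillary electrophoresis; DMSO defines baseline.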

Assay [3] is described as follows: ATG_DR4_LXR_CIS: Attagene CIS-FACTORIAL HepG2 Assay for human Liver X Receptor (LXR), DR4 submotif (AID 2282929). Particulars: HepG2 Attagene DR4 cis-reporter, mRNA transcription; actives raise or lower the signal. The method in brief:
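DR4 cis-reporter in HepG2, 24 h exposure. Detection: RT-PCR, 6-FAM labelling, CE fragment analysis. Endpoint fitted bidirectionally, DMSO = baseline.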

Assay [4] has as its target Aryl hydrocarbon receptor (Homo sapiens) (UniProt P35869). Description: ATG_Ahr_CIS: Attagene CIS-FACTORIAL HepG2 Assay for human Aryl Hydrocarbon Receptor (Ahr) (AID 2282930). The note with it: HepG2 AhR cis-factorial reporter transcription; actives raise or lower the signal. The method in brief: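 Endogenous factor activity is tracked through cis-promoter reporter units transfected into HepG2 cells. Transcript levels at 24 h are read by fluorescent RT-PCR and capillary electrophoresis, with activity in either direction scored relative to DMSO.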

A short description of assay [5]: ATG_AP_1_CIS: Attagene CIS-FACTORIAL HepG2 Assay for human Activator Protein 1 (AP-1) (AID 2282931). The note with it: HepG2 Attagene cis-factorial AP-1 reporter mRNA; actives raise or lower the signal. The method in brief:
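Cis-regulated reporter units transiently expressed in HepG2 report endogenous transcription-factor activity. Signal: reporter mRNA at 24 h, via RT-PCR and fluorescent capillary electrophoresis. Endpoint derived by bidirectional fitting, DMSO as negative control.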

The nature of assay [6]: ATG_AP_2_CIS: Attagene CIS-FACTORIAL HepG2 Assay for human Activator Protein 2 (AP-2) (AID 2282932). The note with it: HepG2 AP-2 cis-reporter, Attagene transcription factor profiling; actives raise or lower the signal. The method in brief:
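Liver-derived HepG2 line, cis-reporter system measuring endogenous factors; 24 h dosing; reporter mRNA detected by fluorescent RT-PCR and capillary electrophoresis.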

The nature of assay [7]: ATG_BRE_CIS: Attagene CIS-FACTORIAL HepG2 Assay for human Bone Morphogenetic Protein (BMP) Response Element (BRE) (AID 2282933). Particulars: HepG2 BMP response element reporter, Attagene transcription factor profiling; actives raise or lower the signal. The method in brief:
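HepG2 cells transiently transfected with multiplexed cis-element reporter units were dosed with chemical for 24 h. Reporter mRNA was measured by RT-PCR with fluorescent labelling, HpaI digestion and capillary electrophoresis; bidirectional fitting relative to DMSO.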

Assay [8] addresses Retinoic acid receptor alpha (Homo sapiens) (UniProt P10276). Put plainly: ATG_DR5_RAR_CIS: Attagene CIS-FACTORIAL HepG2 Assay for human Retinoic Acid Receptor Alpha (RARE), DR5 submotif (AID 2282934).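 As to AC50: reporter responds to endogenous RAR alpha beta and gamma in HepG2 not RARA alone.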 Particulars: HepG2 Attagene cis-factorial RARE DR5 reporter, mRNA; actives raise or lower the signal. Summed up: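 After 24 h of chemical exposure, transiently transfected HepG2 cells were lysed for total RNA; the DR5-regulated reporter transcript was quantified via RT-PCR and capillary electrophoresis, with activity fitted bidirectionally against DMSO.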

Assay [9] addresses Transcription factor E2F1 (Homo sapiens) (UniProt Q01094). Description: ATG_E2F_CIS: Attagene CIS-FACTORIAL HepG2 Assay for human E2F Transcription Factor 1 (AID 2282935). The note with it: HepG2 Attagene cis-reporter, E2F reporter RNA transcripts; actives raise or lower the signal. The method in brief:
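Liver-derived HepG2 cells expressing transfected promoter-driven reporter units received test chemical for 24 hours. Signal gains or losses were fitted bidirectionally against DMSO.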

A short description of assay [10]: ATG_E_Box_CIS: Attagene CIS-FACTORIAL HepG2 Assay for human Enhancer Box (E-box) (AID 2282936). Particulars: HepG2 E-box cis-reporter transcription, actives raise or lower the signal. Summed up: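 In this cell-based setup, HepG2 cells bearing transfected promoter-driven reporter units were exposed to chemicals for 24 h; reporter transcripts were amplified, 6-FAM-labelled, cut with HpaI and sized by capillary electrophoresis.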

Assay [11] in a line: ATG_M_61_CIS: Attagene CIS-FACTORIAL HepG2 Assay for M61 Transcription Factor (Internal Marker) (AID 2282937). Particulars: HepG2 Attagene CIS-FACTORIAL M61 internal marker reporter; actives raise or lower the signal. The method in brief: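 Background-control endpoint: HepG2 cells with cis-regulated reporter constructs, 24 h exposure, reporter mRNA detected via fluorescent primer extension and capillary electrophoresis; values from bidirectional fitting with DMSO baseline.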

Assay [12] in a line: ATG_EGR_CIS: Attagene CIS-FACTORIAL HepG2 Assay for human Early Growth Response 1 (EGR1) (AID 2282938). The note with it: HepG2 Attagene CIS-FACTORIAL EGR reporter mRNA; actives raise or lower the signal. Summed up:
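Endpoint derived by bidirectional fitting versus DMSO vehicle. Method: cis-promoter reporter units transfected into HepG2, 24 h dosing, RNA isolation, RT-PCR with 6-FAM primer extension and HpaI digestion, then capillary electrophoresis fluorescence detection.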

A short description of assay [13]: ATG_M_19_CIS: Attagene CIS-FACTORIAL HepG2 Assay for M19 Transcription Factor (Internal Marker) (AID 2282939). Particulars: HepG2 Attagene CIS-FACTORIAL M19 internal marker reporter; actives raise or lower the signal. The method in brief:
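HepG2 cells transiently transfected with cis-regulated multiple reporter transcription units were dosed for 24 h; reporter mRNA was quantified by RT-PCR, 6-FAM primer-extension labelling, HpaI digestion and capillary electrophoresis, with bidirectional fitting against DMSO baseline.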

The nature of assay [14]: ATG_Ets_CIS: Attagene CIS-FACTORIAL HepG2 Assay for human Erythroblast Transformation Specific (ETS) (AID 2282941). The note with it: HepG2 ETS cis-reporter transcription, actives raise or lower the signal. The method in brief: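 Bidirectional fit versus DMSO of reporter mRNA signal, detected by RT-PCR and capillary electrophoresis in HepG2 cells transiently transfected with cis-element reporters and dosed 24 h.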

For assay [15], the target named is Hepatocyte nuclear factor 3-beta (Homo sapiens) (UniProt Q9Y261). Put plainly: ATG_FoxA2_CIS: Attagene CIS-FACTORIAL HepG2 Assay for human Forkhead box A2 (FOXA2) (AID 2282942). The note with it: HepG2 cis-reporter transcription factor activity, 24 h; actives raise or lower the signal. The method in brief: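 Measured: reporter mRNA induction or loss in HepG2 transiently carrying multiple cis-regulated reporter units, 24 h after dosing. Quantified by RT-PCR plus capillary electrophoresis, normalised to DMSO.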
Hepatocyte nuclear factor 3-beta (Homo sapiens), sequence (Q9Y261 whole entry, looked up): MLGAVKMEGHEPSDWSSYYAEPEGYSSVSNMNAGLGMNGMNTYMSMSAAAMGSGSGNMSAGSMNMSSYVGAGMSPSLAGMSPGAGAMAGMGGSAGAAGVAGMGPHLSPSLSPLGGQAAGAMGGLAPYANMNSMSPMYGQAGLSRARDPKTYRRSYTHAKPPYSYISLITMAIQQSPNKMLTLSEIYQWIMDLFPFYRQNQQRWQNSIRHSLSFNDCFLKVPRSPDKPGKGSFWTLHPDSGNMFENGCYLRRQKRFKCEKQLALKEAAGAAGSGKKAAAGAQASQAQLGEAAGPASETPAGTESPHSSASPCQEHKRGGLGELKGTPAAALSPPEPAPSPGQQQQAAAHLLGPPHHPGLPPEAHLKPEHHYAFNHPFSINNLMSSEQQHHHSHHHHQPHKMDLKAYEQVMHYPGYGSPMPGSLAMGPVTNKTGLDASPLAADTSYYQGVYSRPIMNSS

The nature of assay [16]: ATG_GATA_CIS: Attagene CIS-FACTORIAL HepG2 Assay for human GATA Binding Protein (AID 2282944). The note with it: HepG2 GATA cis-element reporter, Attagene multiplex mRNA; actives raise or lower the signal. Summed up: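 HepG2 cells transiently transfected with multiplexed cis-element reporter units reflecting endogenous transcription factor activity; reporter mRNA measured after 24 h dosing by RT-PCR, 6-FAM labeling, HpaI digestion and capillary electrophoresis. Bidirectional fitting versus DMSO baseline.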

The nature of assay [17]: ATG_GLI_CIS: Attagene CIS-FACTORIAL HepG2 Assay for human Zinc Finger Protein GLI1 (AID 2282945). The note with it: HepG2, Attagene cis-factorial reporter mRNA, GLI element; actives raise or lower the signal. Summed up:
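Transiently transfected HepG2 cells report endogenous transcription factor activity via cis-element-driven reporter units. After 24 h compound exposure, reporter mRNA was measured by RT-PCR with capillary electrophoresis; bidirectional fitting against DMSO baseline.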

The target in assay [18] is CCAAT/enhancer-binding protein beta (Homo sapiens) (UniProt P17676). Put plainly: ATG_C_EBP_CIS: Attagene CIS-FACTORIAL HepG2 Assay for human CCAAT/Enhancer Binding Protein (C/EBP) beta (AID 2282927). Particulars: HepG2 Attagene cis-factorial transcription factor reporter; actives raise or lower the signal. Summed up:
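HepG2, transient MRTU transfection, 24 h treatment. RT-PCR plus CE fluorescence; DMSO negative control, bidirectional fit.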

Assay [19] is described as follows: ATG_ERE_CIS: Attagene CIS-FACTORIAL HepG2 Assay for Estrogen Response Element (ERE) (AID 2282940). Particulars: HepG2 ERE cis-reporter, Attagene RNA transcript; actives raise or lower the signal. The method in brief: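 HepG2 cells transiently transfected with cis-promoter-driven multiplexed reporter transcription units report endogenous TF activity. After 24 h compound exposure, reporter mRNA is quantified by RT-PCR with capillary electrophoresis fluorescence; bidirectional fitting versus DMSO baseline.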

The nature of assay [20]: ATG_FoxO_CIS: Attagene CIS-FACTORIAL HepG2 Assay for human Forkhead box O (FoxO) (AID 2282943). The note with it: HepG2 Attagene cis-reporter, FoxO element, mRNA; actives raise or lower the signal. Summed up: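 Transfected HepG2 reporter cells exposed to test chemical for 24 h; reporter RNA measured by reverse transcription, PCR and fluorescent capillary electrophoresis; curves fitted for increases and decreases against DMSO.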

Active and inactive are the calls of the source. The calls were made as follows: active = hit-call score of the fitted dose curve at least 0.9, where 1 is the maximum; inactive = score below 0.9.

Aryl hydrocarbon receptor (Homo sapiens), sequence (P35869 whole entry, looked up): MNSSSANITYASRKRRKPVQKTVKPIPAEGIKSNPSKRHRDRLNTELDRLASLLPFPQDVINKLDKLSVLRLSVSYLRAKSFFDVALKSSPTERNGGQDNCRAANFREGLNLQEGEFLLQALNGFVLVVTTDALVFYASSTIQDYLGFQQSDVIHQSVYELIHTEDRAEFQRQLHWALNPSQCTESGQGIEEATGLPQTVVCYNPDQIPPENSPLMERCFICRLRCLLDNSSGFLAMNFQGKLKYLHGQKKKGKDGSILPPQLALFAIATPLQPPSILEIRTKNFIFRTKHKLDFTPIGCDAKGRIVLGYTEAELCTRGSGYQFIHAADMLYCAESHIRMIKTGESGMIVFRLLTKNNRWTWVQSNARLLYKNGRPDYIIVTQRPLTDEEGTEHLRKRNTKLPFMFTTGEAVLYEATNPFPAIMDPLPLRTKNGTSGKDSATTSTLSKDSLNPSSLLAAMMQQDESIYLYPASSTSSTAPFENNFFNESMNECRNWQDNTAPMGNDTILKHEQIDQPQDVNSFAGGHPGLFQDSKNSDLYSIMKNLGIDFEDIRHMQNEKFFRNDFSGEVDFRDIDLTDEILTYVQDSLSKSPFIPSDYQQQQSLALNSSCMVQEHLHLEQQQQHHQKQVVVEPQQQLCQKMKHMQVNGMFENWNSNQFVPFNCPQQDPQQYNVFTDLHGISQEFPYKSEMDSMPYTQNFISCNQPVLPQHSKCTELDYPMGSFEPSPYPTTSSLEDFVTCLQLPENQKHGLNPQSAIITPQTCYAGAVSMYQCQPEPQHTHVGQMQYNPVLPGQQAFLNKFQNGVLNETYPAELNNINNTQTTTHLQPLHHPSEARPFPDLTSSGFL
Transcription factor E2F1 (Homo sapiens), sequence (Q01094 whole entry, looked up): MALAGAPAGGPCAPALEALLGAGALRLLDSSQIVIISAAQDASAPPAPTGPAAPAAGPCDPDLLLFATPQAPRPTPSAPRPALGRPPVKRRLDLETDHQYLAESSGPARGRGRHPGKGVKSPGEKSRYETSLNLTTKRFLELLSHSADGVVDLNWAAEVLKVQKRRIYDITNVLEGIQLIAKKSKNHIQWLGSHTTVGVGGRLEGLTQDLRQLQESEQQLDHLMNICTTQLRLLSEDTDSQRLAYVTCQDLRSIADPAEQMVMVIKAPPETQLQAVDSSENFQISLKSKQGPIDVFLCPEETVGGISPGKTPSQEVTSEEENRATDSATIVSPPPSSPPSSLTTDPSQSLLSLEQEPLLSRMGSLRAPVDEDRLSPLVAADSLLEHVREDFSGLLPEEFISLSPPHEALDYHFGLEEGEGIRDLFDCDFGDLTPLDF
Retinoic acid receptor alpha (Homo sapiens), sequence (P10276 whole entry, looked up): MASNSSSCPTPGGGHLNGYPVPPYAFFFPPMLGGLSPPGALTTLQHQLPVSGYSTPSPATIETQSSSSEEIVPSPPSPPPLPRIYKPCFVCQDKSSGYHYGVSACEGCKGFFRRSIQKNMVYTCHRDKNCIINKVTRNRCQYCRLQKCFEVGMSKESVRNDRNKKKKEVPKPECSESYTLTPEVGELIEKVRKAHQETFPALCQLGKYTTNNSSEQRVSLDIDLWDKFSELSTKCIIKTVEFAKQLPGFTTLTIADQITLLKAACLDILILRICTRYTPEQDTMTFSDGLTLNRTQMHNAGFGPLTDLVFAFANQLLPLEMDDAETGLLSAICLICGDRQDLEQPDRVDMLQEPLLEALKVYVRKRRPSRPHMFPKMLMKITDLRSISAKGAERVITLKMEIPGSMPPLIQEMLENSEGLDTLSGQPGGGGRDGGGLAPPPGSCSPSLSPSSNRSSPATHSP
CCAAT/enhancer-binding protein beta (Homo sapiens), sequence (P17676 whole entry, looked up): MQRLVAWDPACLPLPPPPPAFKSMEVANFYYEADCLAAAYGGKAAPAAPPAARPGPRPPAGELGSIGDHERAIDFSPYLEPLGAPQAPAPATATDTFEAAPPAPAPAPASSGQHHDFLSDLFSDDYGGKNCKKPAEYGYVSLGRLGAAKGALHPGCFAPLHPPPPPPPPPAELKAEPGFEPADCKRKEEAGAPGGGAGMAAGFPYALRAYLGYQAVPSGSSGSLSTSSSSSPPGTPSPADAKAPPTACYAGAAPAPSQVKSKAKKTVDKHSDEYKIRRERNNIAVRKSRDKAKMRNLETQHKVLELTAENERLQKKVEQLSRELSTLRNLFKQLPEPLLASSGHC

As for `CCOC(=O)CCc1ccccc1`, the compound was called inactive in assay [1], in [2], in [3], in assay [4], in assay [5] and in assay [6]. In addition, the call in assay [7], in [8], in assay [9], in assay [10], in assay [11] and in [12] was inactive. Further, the compound was classed as inactive in assay [13], in [14], in assay [15], in [16] and in [17].
On to `O=C(O)c1cccnc1C(=O)O`, for which the compound was called inactive in assay [1], in assay [18], in assay [4], in [5], in [6] and in [7]. Also, the outcome in [8], in [9], in [10], in [11], in assay [12] and in [13] was inactive. The compound was called inactive in assay [19], in [14], in assay [15], in assay [20], in assay [16] and in assay [17].
Regarding `CC(C)CCCCCCCCCCCCCCC(=O)O`, the call in assay [1], in assay [2], in [3], in [4], in [5] and in assay [6] was inactive. Further, the compound was classed as inactive in [9], in assay [10], in [11], in assay [12], in [13] and in assay [14]. For the same compound, the compound was classed as inactive in assay [15], in assay [20], in assay [16] and in [17]. For the same compound, the AC50 in [8] is 54.2 µM (active).
Regarding `C[C@@H]1CCN(C(=O)[C@H](CCCN=C(N)N)NS(=O)(=O)c2cccc3c2NC[C@H](C)C3)[C@@H](C(=O)O)C1`, the call in assay [1], in [2], in [3], in assay [4], in assay [5] and in [6] was inactive. The compound was classed as inactive in [8], in assay [9], in [10], in assay [11], in assay [12] and in assay [13]. Moreover, the compound was classed as inactive in [19], in assay [14], in assay [15], in assay [20], in assay [16] and in assay [17].
As for `CCCCCC(=O)CC`, the result in assay [1], in assay [3], in assay [4], in assay [5], in assay [6] and in [7] was inactive. Moreover, the call in assay [9], in assay [10], in assay [11], in assay [12], in assay [13] and in assay [14] was inactive. In addition, the outcome in assay [15], in [20], in assay [16] and in assay [17] was inactive.
For the compound `CS(=O)(=O)OCCCCOS(C)(=O)=O`, the result in assay [1], in [3], in assay [5], in assay [6], in assay [8] and in [9] was inactive. Also, the result in assay [10], in assay [11], in [12], in assay [13], in [19] and in assay [14] was inactive. For the same compound, the compound was classed as inactive in assay [15], in assay [20], in [16] and in [17]. For the same compound, in assay [4], the AC50 was 63.6 µM (active).
`CCCCCCCC(=O)OCCCCCC`: the compound was classed as inactive in assay [1], in assay [2], in assay [3], in assay [4], in assay [5] and in assay [6]. For the same compound, the call in assay [7], in assay [8], in assay [9], in assay [10], in [11] and in [12] was inactive. Also, the compound was classed as inactive in assay [13], in assay [14], in assay [15], in assay [20], in assay [16] and in assay [17].

These data come from PubChem BioAssay (EPA / NIEHS).
